Here are results for 40 molecules from PubChem BioAssay (NCATS).

Several values for one entry are separate records, joined by “and”; a condition that tells them apart may be missing. Equal entries are not always repeated. Results filed as inconclusive are left out.

This experiment can be described thus: qHTS assay for small molecule agonists of retinoid X receptor alpha signaling (AID 588544). The settings on record: HEK293T RXRa-UAS-bla, beta-lactamase reporter, 18 h; 530 nm emission. The text has this:
NIH Chemical Genomics Center [NCGC] U.S. Environmental Protection Agency [EPA] National Institutes of Environmental Health Sciences [NIEHS] National Toxicology Program [NTP] NCGC Assay Overview The Retinoid X receptor (RXR), a nuclear hormone receptor is expressed in liver, spleen, placenta, epidermis, central nervous system. These receptors are able to form homo and heterodimers with other nuclear receptors and due to this heterodimerizing ability, RXR functions as master regulators producing diverse physiological effects. Three subtypes of RXR exist; alpha, beta and gamma. Retinoid X receptor alpha (RXR-alpha) has potential roles in metabolic signaling pathways, skin alopecia, dermal cysts, cardiac development, insulin sensitization etc. Therefore screening environmental chemicals on RXR-alpha signaling can be used for the studies focused on such therapeutic applications.
NCGC Assay Protocol Summary Using a beta-lactamase reporter-gene under control of Retinoid X receptor--alpha (RXR-alpha) response element, a cell-based assay [GeneBLAzer (RXR-alpha -UAS-bla assay developed by Invitrogen] was used to measure RXR-alpha ligands signaling. GeneBLAzer RXR-alpha -UAS-bla HEK293T cells were used with assay medium containing 2% charcoal-stripped FBS. The assay was performed in clear bottom black Greiner 1536-well plates. 9-cis-retinoic acid was used in the screen as the positive control. Library compounds were measured for their ability to stimulate the reporter gene activity. Compounds were screened in a titration series in 1536-well format. The fluorescence intensity (405 nm excitation, 460/530 nm emission) was measured using an EnVision plate reader. Data was normalized relative to 9-cis-retinoic acid control (500 nM, 100%), and DMSO only wells (basal, 0%). Concentration-response titration points for each compound were fitted to the Hill equation yielding concentrations of half-maximal stimulation (EC50) and maximal response (efficacy) values. qHTS protocol for RXR-alpha beta-lactamase assay in agonist mode [Step] [Parameter] [Value] [Description] 1. Reagent; 6 uL; 2500 cells/well 2. Incubation; 37 C for 4 hrs 3. Compounds; 23 nL; 0.59 nM to 92 uM 4. Controls (9-cis-retinoic acid); 23 nL, - One column with dose response, start 38 uM, 1:3 dilutions in duplicates - Final concentrations of 500 nM and 50 nM in two columns 5. Incubation; 37 C for 18 hrs 6. Detection reagent; 1 uL of CCF4-dye 7. Incubation; RT for 2 hrs 8. Detection; Fluorescence; Envision plate reader
A general note: qHTS replaces the single test concentration by a dilution series.
Regarding `COc1cc(Cl)c(OC)cc1Cl`, the max response was -12.5%.

Take `O=C(O)C(F)(F)C(F)(F)C(F)(F)C(F)(F)C(F)(F)C(F)(F)C(F)(F)C(F)(F)C(F)(F)F`: the max response was -12.9% and -38.7%.

On to `COc1ccccc1[N+](=O)[O-]`, for which the max response is 2.69%.

On to `CCCN(CC)CC1COC2(CCC(C(C)(C)C)CC2)O1` (stereo not given), for which the max response is -11.3%.

Turning to `COP(=S)(OC)Oc1ccc([N+](=O)[O-])c(C)c1`, the max response was -4.53%.

As to `CCC(C)(c1ccc(O)cc1)c1ccc(O)cc1`, the max response turned out to be 3.09%.

Regarding `C=CCC1=C(C)[C@@H](OC(=O)[C@@H]2[C@@H](C=C(C)C)C2(C)C)CC1=O`, the max response came to 6.67%.

Take `CC1(C(=O)Nc2ccc(O)c(Cl)c2Cl)CCCCC1`: the max response is -10.8%.

On to `CCNc1nc(NC(C)C)nc(OC)n1`, for which the max response was -5.81%.

Turning to `CCCCN(CC)C(=O)SCCC`, the max response is -10.1%.

Turning to `CCNc1nc(NC(C)(C)C)nc(SC)n1`, the max response is -0.223%.

Turning to `CSC1=N[C@@](C)(c2ccccc2)C(=O)N1Nc1ccccc1`, the max response is 25.5%.

In the case of `COc1ccc(O)c(C(C)(C)C)c1`, the max response was -14.4%.

For the molecule `O=CNC(N1CCN(C(NC=O)C(Cl)(Cl)Cl)CC1)C(Cl)(Cl)Cl` (stereo not given), the max response is -14.2%.

As for `Cc1cc(Cl)ccc1OCC(=O)O`, the max response was -7.53%.

Turning to `COC(=O)NS(=O)(=O)c1ccc(N)cc1`, the max response was -13.8% and -12.5%.

With `C=C(C)CN(CC)c1c([N+](=O)[O-])cc(C(F)(F)F)cc1[N+](=O)[O-]`, the max response came to 3.32%.

Take `[Ga]#[As]`: the max response is -5.43%.

With `Cc1cc(C)nc(Nc2ccccc2)n1`, the max response was 1.3%.

As to `Cc1cc(C2CC2)nc(Nc2ccccc2)n1`, the max response was 7.71%.

On to `CCC(C)(C)c1cc(-n2nc3ccccc3n2)c(O)c(C(C)(C)CC)c1`, for which the max response is -3.41%.

As for `O=[N+]([O-])Nc1nccn1Cc1ccc(Cl)nc1`, the max response is -15.2%.

Turning to `FC(F)(F)c1ccc(Cl)cc1`, the max response is -3.02% and -12.4%.

As to `CC(C)COP(=O)(OCC(C)C)OCC(C)C`, the max response was -15.8%.

For the molecule `O=[N+]([O-])c1cc(C(F)(F)F)cc([N+](=O)[O-])c1Cl`, the max response was determined as 2.71%.

For `CNC(=O)O/N=C(\C)SC`, the max response was -25.7%.

With `Clc1ccc(C2(Cn3cncn3)CC(Br)CO2)c(Cl)c1` (stereo not given), the max response is 6.2%.

For `CCc1cc(C)cc(CC)c1-c1c(OC(=O)C(C)(C)C)n2n(c1=O)CCOCC2`, the max response was -12.9%.

Regarding `CC1(C)CC/C(=C\c2ccc(Cl)cc2)C1(O)Cn1cncn1` (stereo not given), the max response came out at 6%.

Regarding `CCC(C)c1ccc(O)cc1` (stereo not given), the max response is -6.05%.

Regarding `N#CCNC(=O)c1cnccc1C(F)(F)F`, the max response was -4.19%.

With `C#CC(C)(C)NC(=O)c1cc(Cl)cc(Cl)c1`, the max response is -7.53%.

For `CCCCCCCCCCCCN(C)C`, the max response is -10.4%.

With `CCOc1nc(C(Cl)(Cl)Cl)ns1`, the max response was -11.9%.

Regarding `CC(Oc1ccc(Cl)cc1Cl)C(=O)O` (stereo not given), the max response is 11.7%.

For `O=C=Nc1ccc(Cl)cc1`, the max response was -14.4%.

Turning to `ClC1=C(Cl)C2(Cl)C3C4OC4C(Cl)C3C1(Cl)C2(Cl)Cl` (stereo not given), the max response was found to be 2.4%.

As to `Cc1ccn2nc(S(=O)(=O)Nc3c(F)cccc3F)nc2n1`, the max response is -22%.

Take `CC(C)(C)C(=O)[C@H](Oc1ccc(Cl)cc1)n1cncn1`: the max response turned out to be 21.3%.

As to `CNC(=O)Oc1cc(C)cc(C(C)C)c1`, the max response is -15.4%.
